Results on 34 compounds are retold here after PubChem BioAssay (NCI).

Compounds without any hit were thinned out: in the full panel of roughly 83,000, 20% have a hit.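 Plates (96-well) were seeded with cells, treated with compound at one concentration, and incubated for 48 hours before percent growth was determined.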 Activity calls are given as the source filed them. How the source made its calls: active means growth percent below 10; inactive means the rest.

The first test deals with CAKI-1 renal. As to the kind of experiment: NCI-60 one-dose screen, 48 h (100 = growth as untreated, 0 = no growth, -100 = all killed). To be noted: 10 µM unless noted.
Consider `COC(=O)c1[nH]nc2c1C1(C(=O)N(C)c3ccccc31)C(C#N)=C(N)O2` (centres undefined), for which the growth is 91.1% (inactive). With `CC1=NC2=NC(=O)/C(=C3/N=C(C)C=C(c4ccccc4)N3N)NN2C(c2ccccc2)=C1`, the growth is 83.2% (inactive). As for `Nc1cc(-c2c[nH]c3ccc(Br)cc23)nc2cc(-c3c[nH]c4ccc(Br)cc34)nn12`, the growth is 21.1% (inactive).

As for `O=S(=O)(NCCNc1nccc(-n2cnc3ccccc32)n1)c1ccc(Cl)cc1`, the growth is 87.4% (inactive). With `COc1ccc(Cn2cc3c(c2-c2cc(OC)c(OC)c(OC)c2)CCc2c(CN4CCOCC4)noc2-3)cc1`, the growth was 44.6% (inactive). As to `CN(C)CCN(C)c1ccc2ncc(C#Cc3cncc(C(=O)Nc4ccc(CN5CCN(C)CC5)c(C(F)(F)F)c4)c3)n2n1`, the growth was 58.1% (inactive).

As to `CCO/C=N/C1=C(C#N)C(c2ccc(F)cc2)c2sc3c(CC)cccc3c2O1` (centres undefined), the growth is 36.4% (inactive). Regarding `COc1ccc(/C=C/C(=O)c2cccc(NC(=O)CSc3nc4ccccc4c(=O)n3-c3ccccc3)c2)cc1OC`, the growth is 88% (inactive). `CCN1CCN(Cc2cn(-c3ccc(S(N)(=O)=O)cc3)nn2)CC1`: the growth is 96.5% (inactive). `Cc1cccc2c3c(sc12)C(c1ccc(Cl)cc1)c1c(nc(CC(=O)Nc2ccccc2)[nH]c1=O)O3` (centres undefined): the growth was 41.1% (inactive).

On to `C=C=COc1cccc(/C(N)=N/C(N)=N/c2nc3ccccc3s2)c1`, for which the growth is 36.9% (inactive). `Cc1cc2nc(C(Cl)Cl)nc(-c3cccs3)n2n1`: the growth is -30.9% (active).

A further test relates to A498 renal. The description is as above. To be noted: 10 µM unless noted.
Take `COc1cc(-c2nnc(SCc3ccc(O)c4ncccc34)n2-c2ccccc2)cc(OC)c1OC`: the growth is 1.54% (active). As for `CN1c2ccccc2Sc2cc(C=C(C#N)C#N)ccc21`, the growth was -19% (active). `CC(=O)N(C)C1CCc2c(sc(NC(=O)c3ccc(C(C)(C)C)cc3)c2C(N)=O)C1` (centres undefined): the growth is 80% (inactive). For `COc1cc(/C=N/NC(=O)c2cn(C3CC3)c3c(OC)c(N4CC5CCCNC5C4)c(F)cc3c2=O)ccc1O` (centres undefined), the growth was 99.4% (inactive). In the case of `CC1(C)[C@@H](O)CC[C@]2(C)[C@H]3CC[C@@H]4[C@H]5[C@H](C(=O)/C=C\c6ccc([N+](=O)[O-])cc6)CC[C@]5(O)CC[C@@]4(C)[C@]3(C)CC[C@@H]12`, the growth was 48.7% (inactive). The same measure, in the same setting: the figure for `CCCCCc1ccc(S(=O)(=O)Nc2cccc(-c3csc(NC(=O)CN4CCN(C)CC4)n3)c2)cc1` is 82.9% (inactive); for `O=S(=O)(NCCNc1nccc(-n2cnc3ccccc32)n1)c1ccc(Br)cc1` it is 76.3% (inactive); for `COc1ccccc1-n1cc(C#N)c(N)c1C(=O)c1ccc(Br)cc1` it is 60.6% (inactive).

In the case of `COc1cc2oc(-c3cccc(C(=O)N[C@@H](CC(C)C)C(=O)OC(C)(C)C)c3)cc(=O)c2c(OC)c1OC`, the growth is 96.7% (inactive). Consider `CC1(C)CC[C@]23CC[C@]4(C)[C@H](CC[C@@H]5[C@@]6(C)CCCN(CO)C(C)(C)[C@@H]6CC[C@]54C)[C@H]2[C@H]1OC3`, for which the growth was 107% (inactive). Take `CCOC(=O)c1c(NC(=O)c2ccccc2C(F)(F)F)sc2c1CCC(=O)C2`: the growth was 85.2% (inactive). As to `COc1ccc(N2C(=O)c3cc(Cl)ccc3NC2SCc2ccccc2)cc1` (centres undefined), the growth is 84.7% (inactive). Take `CCCCCc1ccc(S(=O)(=O)Nc2cccc(-c3csc(NC(=O)CNCCN(C)C)n3)c2)cc1`: the growth is 76.9% (inactive). For `O=C1CCCc2nc(Nc3ccc(S(=O)(=O)Nc4ccc([N+](=O)[O-])cc4)cc3)ncc21`, the growth is 94.7% (inactive).

For the compound `Clc1nc2ccccc2nc1-c1nnc(C2CCCCC2)o1`, the growth is 89.3% (inactive). As for `Cc1ccc(C2=NN(C)C(=O)C3(CCCC3)C2)cc1`, the growth is 89.4% (inactive). Regarding `O=C1[C@H]2Cc3c([nH]c4ccccc34)[C@@H](c3c(Cl)cccc3Cl)N2C(=O)CN1C1CCN(CC2CCCCC2)CC1`, the growth was 87.2% (inactive). Turning to `NC(=O)c1cccc(-n2ccc3cc(NC(=O)Nc4ccc(N5CCOCC5)c(C(F)(F)F)c4)ccc32)n1`, the growth is -57.1% (active). Same read-out and setting: with `COc1ccc(N2CCN(C3=C(Cl)C(=O)C(C)=C(C)C3=O)CC2)cc1` the figure was 108% (inactive).

`C=C(C=O)[C@@H]1CC[C@]2(C)[C@H](C(=O)C=C3[C@H]4C[C@](C)(C(=O)OC)CC[C@]4(C)CC[C@]32C)[C@@]1(C)CCC#N`: the growth was 115% (inactive). In the case of `CCOc1ccc(C(=O)Nc2ncc(Cc3ccc(F)cc3)s2)cc1`, the growth is 13.9% (inactive). In the case of `Cc1ccc(-c2cc3nc(C(Cl)Cl)nc(-c4cccs4)n3n2)cc1`, the growth was 84.3% (inactive).
